Screens from PubChem.
IDE exosite FP – exo-site inhibitors of human IDE, primary screen, biochemical, fluorescence anisotropy, probe displacement; purified IDE, FL-6b probe fluorescence polarization; hits give low values; z-score at 20 µM; actives 6.3% (n = 17,000); AID 1259349, 2017;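 active = z-score of -3 or lower, meaning strong loss of probe binding signal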;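 note: His-tagged human IDE residues 42-1019 made in E. coli with 30 nM FL-6b probe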
Active calls of the source: *. Shown is part of a subset that was picked to be rich in hits.

`Cn1cnc(S(=O)(=O)N2[C@@H]3CNC[C@H]2C3c2ccc(-c3ccncc3)cc2)c1` (some centres undefined) gave IDE exosite FP 4.82.
For CN(C)CC(=O)N1CCCCN2[C@H](CO)[C@H](c3ccc(/C=C/c4ccccc4)cc3)[C@@H]2C1 the results were IDE exosite FP -7.72*.
Screening O=C(C1CCCC1)N1CC(=O)N2[C@H](C1)[C@H](c1ccc(-c3ccccc3F)cc1)[C@@H]2CO returned IDE exosite FP -2.93.
Screening CCC(=O)N1CC(=O)N2[C@H](CO)[C@@H](c3ccc(C#Cc4cccc(F)c4)cc3)[C@H]2C1 returned IDE exosite FP 2.61.
`O=C1CN(S(=O)(=O)c2ccccc2)C[C@@H]2[C@H](c3ccc(C#CCc4ccccc4)cc3)[C@@H](CO)N12` gave IDE exosite FP 1.68.
O=C(NC1CCCCC1)N1CC(=O)N2[C@H](C1)[C@H](c1ccc(-c3cccc(F)c3)cc1)[C@@H]2CO was read as IDE exosite FP -6.25*.
For CCC(=O)N1[C@H](CO)[C@H](c2ccccc2)C12CN(C(=O)CN1CCOCC1)C2 the results were IDE exosite FP -0.505.
For CN(C)C(=O)c1ccc(-c2ccc([C@H]3[C@H](CO)N4C(=O)CN(C(=O)C5CCC5)C[C@@H]34)cc2)cc1 the results were IDE exosite FP 2.64.
O=C(C[C@@H]1CC[C@@H]2[C@H](COC[C@@H](O)CN2C(=O)Nc2cccc(F)c2)O1)NCCCN1CCOCC1 was read as IDE exosite FP -1.11.
C[C@@H]1CN([C@H](C)CO)C(=O)c2ccccc2-c2ccccc2CO[C@@H]1CN(C)C(=O)CCC(F)(F)F was read as IDE exosite FP -0.00792.
Cc1cccc(-c2ccc([C@@H]3[C@H](CO)N4CCCCN(CCC(F)(F)F)C[C@@H]34)cc2)c1 was read as IDE exosite FP -2.68.
For CC(C)NC(=O)Nc1cccc2c1O[C@H](CN(C)C(=O)Nc1ccccc1)[C@H](C)CN([C@H](C)CO)C2=O the results were IDE exosite FP 0.497.
O=S(=O)(c1ccccc1)N1CCCCN2[C@H](CO)[C@H](c3ccc(C#Cc4ccccc4)cc3)[C@H]2C1 was read as IDE exosite FP 1.92.
Screening COc1ccccc1C#Cc1ccc([C@H]2[C@@H](C#N)N(C(=O)C3CC3)[C@@H]2CO)cc1 returned IDE exosite FP -5.3*.
`O=C(NCc1ccccc1F)[C@H]1[C@H](CO)[C@H]2Cn3c(cccc3=O)[C@H]2N1CC1CCCC1` gave IDE exosite FP 0.142.
`CC(C)C#Cc1ccc([C@@H]2[C@@H](CO)N3C(=O)CN(C(=O)c4ccccn4)C[C@@H]23)cc1` gave IDE exosite FP 0.714.
For CCCC#Cc1ccc([C@H]2[C@@H](C#N)N(C(=O)CN3CCOCC3)[C@@H]2CO)cc1 the results were IDE exosite FP -1.03.
`CO[C@@H]1CN(C)C(=O)c2cc(NC(=O)CC(F)(F)F)ccc2OC[C@@H](C)N(CC2CC2)C[C@@H]1C` gave IDE exosite FP -0.201.
Cc1ccccc1-c1ccc([C@@H]2[C@@H](CO)N3C(=O)CN(C(=O)c4ccncc4)C[C@H]23)cc1 was read as IDE exosite FP -2.31.
For COc1cccc(S(=O)(=O)Nc2ccc3c(c2)C(=O)N(C)[C@H]2CC[C@@H](CC(=O)NCC4CCCCC4)O[C@@H]2CO3)c1 the results were IDE exosite FP -3.23*.
OC[C@H]1[C@H](c2ccc(C#CC3CCCC3)cc2)[C@@H]2CN(CCC(F)(F)F)CCCCN12 was read as IDE exosite FP 4.27.
Screening CC(C)(C)[S@](=O)N1Cc2cc(C(=O)N[C@H]3CCN(Cc4ccccc4)C3)nc(-c3cccc(-c4cccnc4)c3)c2[C@@H]1CCO returned IDE exosite FP 1.72.
O=C(C1CCOCC1)N1CC(=O)N2[C@H](CO)[C@@H](c3ccc(C#Cc4cccc(F)c4)cc3)[C@H]2C1 was read as IDE exosite FP -4.42*.
Screening CCS(=O)(=O)N1CCCCN2[C@H](CO)[C@@H](c3ccc(C#Cc4ccccn4)cc3)[C@@H]2C1 returned IDE exosite FP -0.474.
`COc1cccc(-c2ccc([C@H]3[C@H]4CN(C(=O)c5ccc6c(c5)OCO6)CCCCN4[C@H]3CO)cc2)c1` gave IDE exosite FP 1.32.
For O=C(C[C@@H]1CC[C@H](NC(=O)c2ccc3c(c2)OCO3)[C@@H](CO)O1)NCc1ccc(Oc2ccccc2)cc1 the results were IDE exosite FP 2.93.
Screening O=C(NC[C@@H]1N[C@@H](CO)[C@H]1c1ccccc1)C1CCC1 returned IDE exosite FP 2.51.
For Cn1cnc(S(=O)(=O)N2CCCCN3[C@H](C2)[C@H](c2ccc(-c4ccccc4F)cc2)[C@@H]3CO)c1 the results were IDE exosite FP 1.35.
`O=C(C1CCCCC1)N1CC(=O)N2[C@@H](CO)[C@H](c3ccc(Br)cc3)[C@@H]2C1` gave IDE exosite FP 3.8.
O=C(NC1CCCC1)N1CC(=O)N2[C@H](CO)[C@H](c3ccc(-c4ccncc4)cc3)[C@@H]2C1 was read as IDE exosite FP 0.541.
For Cc1cccc(-c2ccc([C@@H]3[C@H]4CN(S(=O)(=O)c5cccs5)CCCCN4[C@H]3CO)cc2)c1 the results were IDE exosite FP 0.548.
`CN(C)C(=O)c1ccc(-c2ccc([C@H]3[C@@H](CO)N4C(=O)CN(C(=O)C5CCCC5)C[C@H]34)cc2)cc1` gave IDE exosite FP 4.09.
`CN1C(=O)c2cc(NC(=O)c3cnccn3)ccc2OC[C@@H]2O[C@H](CC(=O)N[C@H]3CCN(Cc4ccccc4)C3)CC[C@H]21` gave IDE exosite FP -0.917.
For Cc1ccccc1-c1ccc([C@@H]2[C@@H](CO)N3C(=O)CN(C(=O)Nc4ccccc4)C[C@H]23)cc1 the results were IDE exosite FP -6.07*.
For O=C(c1ccncc1)N1CCCCN2[C@H](C1)[C@H](c1ccc(-c3ccccc3)cc1)[C@@H]2CO the results were IDE exosite FP 1.93.
CCCN1[C@H](CO)[C@H](c2ccc(C3=CCCC3)cc2)[C@H]1CN(C(C)=O)C1CCCC1 was read as IDE exosite FP 0.719.
For C[C@H]1CN([C@@H](C)CO)C(=O)c2cc(/C=C/c3ccccc3)cnc2O[C@@H]1CN(C)S(=O)(=O)c1ccccc1F the results were IDE exosite FP -0.0711.
`N#C[C@@H]1[C@H](c2ccc(-c3ccccc3F)cc2)[C@H](CO)N1C(=O)C1CCC1` gave IDE exosite FP 0.443.
`COc1ccc(NC(=O)N2CCCCN3[C@H](CO)[C@H](c4ccc(-c5ccccc5C)cc4)[C@H]3C2)cc1` gave IDE exosite FP -4.26*.
Screening CN1CCN(C(=O)C[C@@H]2CC[C@@H]3[C@H](COc4ccc(NC(=O)C5CCOCC5)cc4C(=O)N3C)O2)CC1 returned IDE exosite FP 0.0308.
`COc1cccc(-c2ccc([C@H]3[C@@H](CO)N4CCCCN(C(=O)NC(C)C)C[C@@H]34)cc2)c1` gave IDE exosite FP -5.79*.
For O=C(C[C@@H]1CC[C@@H]2[C@H](COC[C@@H](O)CN2Cc2nccs2)O1)NCc1ccccc1Cl the results were IDE exosite FP -0.617.
For CN1c2ccc(-c3cccc(C#N)c3)cc2[C@@H]2[C@@H](CCN2C(=O)CN2CCOCC2)[C@H]1CO the results were IDE exosite FP 1.49.
For COc1ccccc1-c1ccc([C@H]2[C@@H](CO)N(C(=O)C3CCCCC3)[C@H]2C#N)cc1 the results were IDE exosite FP -3.28*.
For COc1ccc2c3c([nH]c2c1)[C@@H](CO)N(Cc1ccccc1F)CC31CCN(C(=O)C2CC2)CC1 the results were IDE exosite FP -3.56*.
